Experimental findings from PubChem BioAssay (NCATS) are described below.

Inconclusive results are not listed. The source made the active and inactive calls. Calls follow the shape of the dose curve; as a rule, active = well fitted inhibition curve with a large enough effect; inconclusive = small, poorly fitted or top-dose-only effect; inactive = no such curve, though single readings can be large or run the other way.
Potency is read from the fitted curve at half-maximal effect.

The assay is described as follows: BET inhibitor-based combinations targeting novel dependencies in MECOM-rearranged (r) AML: OCI-AML3 cell line (AID 2202232). Also: nearly all actives have a fitted effect of over 35% in size. The settings on record: CellTiter-Glo luminescence, 48 h; Potency: OCI-AML3 viability; series mostly up to 46 µM. From the text: Ecotropic viral insertion site 1 (EVI1) is located on chromosome 3q26.2 as part of the MECOM (MDS and EVI1 complex) locus. Under normal hematopoiesis, EVI1 is a regulator of hematopoietic stem cell maintenance and self-renewal and EVI1 levels decrease as the cells differentiate. In approximately 5-10% of de novo acute myeloid leukemia (AML) EVI1 is aberrantly expressed, including Chromosomal inv(3)(q21;q26.2) or t(3;3)(q21;q26.2) alterations (MECOM-r) that account for about 50% of AML with EVI1 overexpression 31. AMLs with high levels of EVI1 have a poor prognosis and an overall survival time averaging between 10-14 months. EVI1 overexpression confers resistance in leukemia cells, highlighting the need to develop new targeted therapies for EVI1 overexpressing AMLs.
Here, we performed an unbiased chemical drug screening by evaluating the single agent activity of a collection of 2,480 oncology-focused, approved and investigational drugs (NCATS Mechanism Interrogation Plates, MIPE v5.0) against a panel of seven AML cell lines. These included four MECOM-r cell-lines (AML-191, AML-194, UCSD-AML1 and HNT-34) and three non-MECOM-r AMLs (MV4-11, OCI-AML3 and SET-2). Exploiting the mechanistic redundancy built in the library, we identified target-level sensitivities in MECOM-r AML cells and relative activity as compared to other AML subtypes.
A collection of 2480 mechanistically annotated dugs (MIPE v5.0) was used to screen four 3q26.2 rearranged AML cell lines and three non-3q26.2 rearranged AML cell lines. This library purposely exploits redundancy by including multiple inhibitors of key onco-targets, while simultaneously encompassing mechanistic diversity, targeting more than 800 distinct mechanisms of action. Briefly, cells were seeded in 5 uL of growth media using a Multidrop Combi dispenser into 1536 well white polystyrene tissue culture treated plates (Corning) at a density of 500cells/well. For each cell-line, for each of the 2480 drugs in MIPE v5.0 library, an 11-point dose curve was generated via a 1536 pin-tool. Plates were incubated for 48 hr at standard incubator conditions, covered by a stainless steel gasketed lid to prevent evaporation. Cell viability was determined by luminescence based, Cell Titer Glo assay (Promega). In detail, 3 uL of Cell Titer Glo were added to each well and plates were incubated at room temperature for 15 min with a stainless-steel lid in place. Luminescence readings were taken using a Viewlux (PerkinElmer) with a 2 s exposure time per plate. Compound dose-response curves were normalized to DMSO and empty well controls on each plate. Quantitative drug activity data from dose-response curves was determined utilizing area Under the Curve (AUC) and Z-transformed AUC (Z-AUC, a mean-centering transformation applied to each individual cell-line screened).
Regarding `COc1ccc(-c2ccc3c(N4CCOCC4)nc(N4C[C@@H](C)O[C@@H](C)C4)nc3n2)cc1CO`, the Potency was 1180 nM (active). Regarding `CCc1c2c(nc3ccc(OC(=O)N4CCC(N5CCCCC5)CC4)cc13)-c1cc3c(c(=O)n1C2)COC(=O)[C@]3(O)CC`, the Potency is 186 nM (active).

Take `Cc1ccc(NC(=O)Nc2cc(C(F)(F)F)ccc2F)cc1Nc1ccc2c(c1)NC(=O)/C2=C\c1ccc[nH]1`: the Potency was 20900 nM (active).

As to `CCc1c2c(nc3ccc(O)cc13)-c1cc3c(c(=O)n1C2)COC(=O)[C@]3(O)CC`, the Potency was 9.3 nM (active). The same measure, in the same setting: in the case of `CCNC(=O)Nc1ncc(-c2cc(-c3c(C)cc(OC)cc3C)nc(-c3cnccn3)n2)s1` it was “inactive”. The same measure, in the same setting: in the case of `CC(C)n1nc(-c2ccc3oc(N)nc3c2)c2c(N)ncnc21` it was 417 nM (active); in that of `CCOC(=O)[C@@H](N)CCC(=O)N[C@@H](CSCc1ccccc1)C(=O)N[C@@H](C(=O)OCC)c1ccccc1`, 10500 nM (active); in that of `CC(=O)NCCC(=O)N[C@@H](CCC(N)=O)C(=O)N[C@@H](CO)C(=O)N[C@@H](CCC(N)=O)C(=O)N[C@@H](CCC(N)=O)C(=O)N[C@H](C(=O)N[C@@H](Cc1ccccc1)C(=O)N[C@]1(C)CCCCCCC=CCCC[C@@](C)(C(=O)N[C@@H](CCC(N)=O)C(=O)N[C@@H](CC(N)=O)C(N)=O)NC(=O)[C@H](CC(C)C)NC(=O)[C@H](CC(C)C)NC(=O)[C@@H](CCCNC(=N)N)NC(=O)[C@H](Cc2c[nH]c3ccccc23)NC(=O)[C@H](CC(C)C)NC(=O)[C@H](CC(N)=O)NC1=O)[C@H](C)O`, “inactive”.

For `CNC(=O)c1ccccc1Nc1nc(Nc2ccc3c(c2OC)CCC[C@@H](N2CCN(CCO)CC2)C3)ncc1Cl`, the Potency result is “inactive”. Still for that read-out and setting: in the case of `Cc1cc(Cl)ccc1OCCCC(=O)NO` it was 20900 nM (active).

`Cc1sc2c(c1C)C(c1ccc(Cl)cc1)=N[C@@H](CC(=O)Nc1ccc(OCCOCCOCCOCCNc3cccc4c3C(=O)N(C3CCC(=O)NC3=O)C4=O)cc1)c1nnc(C)n1-2` (stereo not given in full): the Potency was 33.2 nM (active). On the same count and under the same terms, in the case of `CC(C)[C@H](CO)Nc1nc(Nc2ccc(C(=O)O)c(Cl)c2)c2ncn(C(C)C)c2n1` it was “inactive”. The same measure, in the same setting: in the case of `Cc1nc(-c2cccnc2)sc1C(=O)Nc1ccccc1-c1cn2c(CN3CCOCC3)csc2n1` it was “inactive”; in that of `COc1cc(Nc2c(C#N)cnc3cc(OCCCN4CCN(C)CC4)c(OC)cc23)c(Cl)cc1Cl`, 6610 nM (active). On the same count and under the same terms, to `CC(C)[C@H](N)C(=O)OCCOCn1cnc2c(=O)[nH]c(N)nc21` belongs “inactive”; to `COc1cc2c(c(OC)c1OC)-c1ccc(OC)c(=O)cc1[C@@H](NC(C)=O)CC2`, 29.5 nM (active); to `Oc1ccc(C2CNCCc3c2cc(O)c(O)c3Cl)cc1` (stereo not given), “inactive”. `COc1cc(OC)c(/C=C/S(=O)(=O)Cc2ccc(OC)c(NCC(=O)O)c2)c(OC)c1`: the Potency is 209 nM (active). Same read-out and setting: to `Cc1cc(Nc2nc(N[C@@H](C)c3ccc(F)cc3)c(C#N)cc2F)n[nH]1` belongs 525 nM (active).

Consider `CCN(CC)CCCC(C)Nc1ccnc2cc(Cl)ccc12` (stereo not given), for which the viability (% of control) is 92.2% [at 8.46 µM] (inactive). For `COc1ccc(-n2cnc3cc(C(=O)N4CCCCC4)ccc32)cc1`, the Potency entry is “inactive”. With `CC(C)C[C@H](NC(=O)CNC(=O)c1cc(Cl)ccc1Cl)B1OC(=O)CC(CC(=O)O)(C(=O)O)O1` (stereo not given in full), the Potency was 132 nM (active). Take `O=C(CN1C(=O)C2(CCCC2)NC[C@H]1c1cc(F)cc(F)c1)Nc1ccc2c(c1)C[C@@]1(C2)C(=O)Nc2ncccc21`: the Potency entry is “inactive”. The same measure, in the same setting: in the case of `CC(=O)[C@H]1CC[C@H]2[C@@H]3CC=C4C[C@@H](O)CC[C@]4(C)[C@H]3CC[C@]12C` it was “inactive”; in that of `C[C@@H](Oc1cc(-n2cnc3ccc(CN4CCN(C)CC4)cc32)sc1C(N)=O)c1ccccc1C(F)(F)F`, 46.8 nM (active). Same read-out and setting: to `S=c1nc[nH]c2nc[nH]c12` belongs 1860 nM (active); to `S=C(NCc1ccc2c(c1)OCO2)N1CCN(c2ncnc3c2oc2ccccc23)CC1`, 2950 nM (active); to `O=C(Nc1ccccc1-c1cn2c(CN3CCNCC3)csc2n1)c1cnc2ccccc2n1`, 20900 nM (active).

`Cc1cc(O)c2c(c1)C(=O)c1cc(O)cc(O)c1C2=O`: the Potency is 9340 nM (active). Turning to `COc1c(C)cnc(Cn2cnc3c(Cl)nc(N)nc32)c1C`, the Potency is 372 nM (active). Consider `CCCCCOC(=O)Nc1nc(=O)n([C@@H]2O[C@H](C)[C@@H](O)[C@H]2O)cc1F`, for which the Potency entry was “inactive”. On the same count and under the same terms, in the case of `COc1cc2c(NC3CCN(C(C)C)CC3)nc(C3CCCCC3)nc2cc1OCCCN1CCCC1` it was 18600 nM (active).

As for `CCOC(=O)C1=C(N)Oc2ccc(Br)cc2C1C(C#N)C(=O)OCC` (stereo not given), the Potency result was “inactive”. Consider `COc1ccc(C2(C#N)CCC(C(=O)O)CC2)cc1OC1CCCC1` (stereo not given), for which the Potency entry was “inactive”. Take `Nc1nc2c(ncn2COCCO)c(=O)[nH]1`: the Potency entry was “inactive”. Take `OC[C@@H](O)[C@@H](O)[C@H](O)[C@@H](O)CO`: the Potency entry was “inactive”. Same read-out and setting: in the case of `O=NN(CCCl)C(=O)NC1CCCCC1` it was “inactive”. On the same count and under the same terms, in the case of `Cc1cc(Nc2ncc3c(n2)N(C)C(=O)N(c2cc(NC(=O)c4cccc(C(F)(F)F)c4)ccc2C)C3)n(C)n1` it was 296 nM (active).

Take `Cn1nnc2c(C(N)=O)ncn2c1=O`: the Potency result was “inactive”.

In the case of `C1COC(NC(C2CC2)C2CC2)=N1`, the Potency entry was “inactive”.
